GLA inh pH 4.5 – inhibitors of human alpha-galactosidase A at pH 4.5. P06280. purified enzyme, 4-MU-alpha-Gal fluorescence, pH 4.5. activity change, negative = inhibition, % at 105 µM. 230,000 tested, under 10 active
aGal spleen mod – inhibits or activates alpha-galactosidase in human spleen homogenate; Potency, µM (series often up to 80 µM), most hits filed as inhibitors; P06280; AID 2107; human spleen homogenate, 4MU-alpha-Gal fluorescence, 40 min; 0.008% of 240,000 active
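qHTS titration in buffer at pH 5.0. Alpha-galactosidase activity in spleen homogenate was measured via 4-methylumbelliferone release from 1 mM fluorogenic substrate after 40 min at 37C and a pH 10 stop. AC50 came from Hill fits of control-normalized data.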
HPGD block – HPGD (human) dehydrogenase inhibition; P15428; purified HPGD, NADH fluorescence kinetic, PGE2 substrate; Potency, µM, hits mostly inhibitors; 4.3% of 150,000 active; AID 894; active = well fitted inhibition curve with a large enough effect, not every such curve was filed as active; inconclusive = small, poorly fitted or top-dose-only effect, or another doubt; inactive = no such curve, though single readings can be large or run the other way
Target sequence (P15428 whole entry, looked up): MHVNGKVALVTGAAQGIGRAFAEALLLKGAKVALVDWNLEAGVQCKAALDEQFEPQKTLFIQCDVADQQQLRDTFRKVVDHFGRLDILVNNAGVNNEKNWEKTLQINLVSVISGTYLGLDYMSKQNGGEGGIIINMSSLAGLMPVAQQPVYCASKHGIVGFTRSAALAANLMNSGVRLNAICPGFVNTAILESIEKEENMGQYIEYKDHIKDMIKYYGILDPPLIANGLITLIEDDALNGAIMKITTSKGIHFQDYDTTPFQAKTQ
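NADH formation kinetics: reaction with 30 uM PGE2 and 1 mM NAD+ (final), 20 nM enzyme, Tris-HCl pH 8 with Tween 20, after 15 min compound preincubation at room temperature. Fluorescence change, last versus first of five reads.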
PNC inhibitor – blocks assembly of the perinucleolar compartment; PC3M PTB-GFP, PNC prevalence imaging, 16 h; active compounds read low; activity change (PNC), negative = inhibition, % at 10 µM; 3.1% of 140,000 active; AID 2417;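 active = readout at or below -70, meaning at least 70% loss of cells showing the perinucleolar compartment, a nuclear body marking cancer cells; inconclusive = readout between -30 and a set limit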
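PC3M cells stably expressing PTB-GFP, 750–1000 cells/well, treated 16 h at 37 °C with compound (23 nl of library stock), in duplicate. After paraformaldehyde fixation and Hoechst stain, imaged at 20x; PNC prevalence scored by image analysis.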
12-hLO inh – 12-hLO (ALOX12) enzyme inhibition | P18054 | purified 12-hLO, xylenol orange hydroperoxide absorbance | Potency, µM (titrated, usually from 57.1 µM), most hits filed as inhibitors | 0.12% of 150,000 active; also: nearly all actives have a fitted effect of over 55% in size
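Lipoxygenase turnover measured by absorbance at 573 and 405 nm after Fe-XO development. Human 12hLO 150 nM, arachidonate 40 uM, pH 7.0 Hepes buffer with detergent; 15 min compound preincubation, 30 min reaction.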
ALDH1A1 inh – inhibitors of human aldehyde dehydrogenase 1A1. Purified ALDH1A1, NADH fluorescence, propionaldehyde substrate. Potency, µM (highest dose often 75.3 µM), most hits filed as inhibitors. 7.3% of 220,000 active. AID 1030; active = well fitted inhibition curve with a large enough effect, not every such curve was filed as active; inconclusive = small, poorly fitted or top-dose-only effect, or another doubt; inactive = no such curve, though single readings can be large or run the other way
A number is an active result; n = inactive; u = inconclusive; x = not tested or not shown; [ ] = dose if it differs, or a comment. The list is not random: actives were taken first. Their share in the collection is about 10%. Unless noted, calls follow the shape of the dose curve; as a rule, active = well fitted curve in the direction sought with a large enough effect; inconclusive = small, poorly fitted or top-dose-only effect, or another doubt; inactive = no such curve, though single readings can be large; an effect the other way counts as inactive or inconclusive.

SMILES | GLA inh pH 4.5 | aGal spleen mod | HPGD block | PNC inhibitor | 12-hLO inh | ALDH1A1 inh
Cc1noc(C)c1CSc1nc2ccccc2c(=O)n1-c1ccc(F)cc1F | n | n | n | u | n | 8.9µM
Cc1ccc(/C=C/C(=O)N2CCN(S(=O)(=O)c3c(C)c(C)cc(C)c3C)CC2)o1 | n | n | 25.1µM | n | n | 14.1µM
Cc1cccc(NC(=O)CSCc2nc3c(nnn3Cc3ccc(F)cc3)c(=O)[nH]2)c1C | n | n | x | x | x | n
Cn1c(N)nc2c(nc(OCc3ccccc3)n2[C@@H]2O[C@H](CO)[C@@H](O)[C@@H]2O)c1=O | x | x | n | x | n[11.4 µM] | n[13.5 µM]
CCN(C(=S)NC(=O)c1ccccc1Br)C1CCCCC1 | n | n | n | n | n | n
N#C/C(=C\c1ccc[nH]1)S(=O)(=O)c1ccccc1 | n | n | 4.47µM | n | n | n
COc1ccccc1C(=O)NNC(=O)c1ccc(NC(=O)CC(C)C)cc1 | n | n | x | x | x | n
Cc1cc(C(C)(C)C)cc(C)c1Cn1c2[n+](c3ccc(C(F)(F)F)cc31)CCCCC2 | n | n | x | x | x | n
CCCS(=O)(=O)NCCc1cc2cc(C)c(C)cc2[nH]c1=O | n | n | n | -100 | n | n
CC(Sc1nnnn1-c1ccccc1)C(=O)Nc1ccc(Cl)cn1 (stereo not drawn) | n | n | n | n | n | 5µM
CC(=O)c1c(N2CCN(c3cccc(Cl)c3)CC2)nc(=S)n(-c2ccccc2)c1C | n | n | n | u | n | n
COc1cccc(C2=Nn3c(nnc3-c3ccc(OC)c(OC)c3)SC2)c1 | x | n | x | x | x | x
S=C1NCN(Cc2ccco2)CN1Cc1ccco1 | n | n | x | x | x | u
CC(C)(C)CC(C)(C)c1ccc(OCCO)cc1 | x | n | n | x | n | n
COc1ccc(C2/C=C\CN(C(=O)c3ccc(C)cc3)C(C)C(=O)N2Cc2ccc(F)cc2)cc1 (stereo not drawn) | x | n | x | x | x | x
COc1ccc(CN(C(=O)c2nsc(Cl)c2Cl)C(C(=O)NC2CCCCC2)c2ccc(OC)cc2)cc1 (stereo not drawn) | n | n | n | n | n | 7.1µM
Cc1cccnc1-n1c(CCN2C(=O)c3ccccc3C2=O)nc2ccccc2c1=O | n | n | n | n | n | 18µM
COc1ccccc1NC(=O)N1c2ccc(F)cc2CCC1C (stereo not drawn) | n | n | n | n | n | 22µM
O=C(O)c1ccc(Cl)c(S(=O)(=O)Nc2ccc3cn[nH]c3c2)c1 | n | n | x | x | x | 22µM
CCN=c1scc(C)n1/N=C/c1ccc(O)c(O)c1O | n | n | 7.1µM | n | n | 10µM
CC(C)c1ccc(NC(=S)NNC(=O)c2cccs2)cc1 | n | n | x | x | x | 20µM
COc1ccc(C)cc1NC(=O)CN1CCN(S(=O)(=O)c2ccc(Br)cc2)CC1 | n | n | n | n | n | 0.16µM
Cc1cc(N2CCN(C/C=C/c3ccccc3)CC2)n2ncnc2n1 | n | n | 28µM | n | n | n
Cc1ccc(/C=C/C(=O)Nc2ccccc2C(N)=O)cc1 | n | n | n | u | n | n
OC1(c2ccccc2F)CCN(Cc2nnnn2Cc2ccc(F)cc2)CC1 | n | n | x | x | x | n
SMILES | GLA inh pH 4.5 | aGal spleen mod | HPGD block | PNC inhibitor | 12-hLO inh | ALDH1A1 inh
COC(CNC(=O)c1ccc2c(c1)nc(C)n2-c1cccc(F)c1)OC | n | n | 11.2µM | n | n | n
CCCc1nc2oc3c(OC)ncnc3c2c2c1COC(C)(C)C2 | n | n | n | n | n | 0.89µM
COC(=O)c1sc(=S)n(-c2ccccc2OC)c1N | n | n | 14µM | n | n | n
CC(C)(C)n1cnc(C(N)=O)c1N | n | n | n | n | n | 10µM
CC(OC(=O)Cc1coc2ccc3ccccc3c12)C(=O)NC(N)=O (stereo not drawn) | n | n | x | x | x | x
Clc1ccccc1-c1nc(-c2ccccc2)n[nH]1 | n | n | 25µM | u | n | n
O=C(Nc1ccc(Cl)cc1)c1ccc(Br)cc1F | n | n | x | x | x | n
CC1CCN(c2c(NCc3ccc(C(=O)NCc4ccco4)cc3)c(=O)c2=O)CC1 | n | n | 11µM | n | n | n
COc1ccc(/C=C2\CCCC(C(=O)C(F)(F)F)=C2O)cc1 | n | n | n | n | n | 0.45µM
C[N+](C)(C)[C@H](Cc1c[nH]c(=S)[nH]1)C(=O)O | x | x | n | x | n[11.4 µM] | n[13.5 µM]
CCOc1ccc(C2=CS/C(=C(\C#N)c3nnc4n3CCCCC4)N2CC)cc1 | n | n | u | u | n | u
CC1CCN(c2ccc(C(=O)O)cc2N)CC1 | n | n | x | n | n | n
Cc1ccc(Nc2nnns2)cc1C | n | n | 22µM | -82 | n | 4µM
O=C(Cn1cnnn1)Nc1ccccc1Cc1ccccc1 | n | n | n | -100 | n | n
Cc1c(Cl)cccc1NC(=S)NCc1ccccc1Cl | n | n | 22µM | n | 10µM | n
CN(Cc1ccccc1)C(=S)Nc1cccnc1 | n | n | x | x | x | n
Cc1cc(C(F)(F)F)nn1CC(=O)NCc1ccccc1 | n | n | n | n | n | n
CCC(CC)C(=O)Nc1cccc(C(=O)NCc2ccco2)c1 | n | n | n | -115 | n | n
CCC(c1nnnn1CCc1ccccc1)N(Cc1ccco1)Cc1cc2cc(C)cc(C)c2[nH]c1=O (stereo not drawn) | n | n | n | u | n | u
CCOC(=O)c1c(CC(C)C)csc1/N=C/C1C(=O)CC(C)(C)CC1=O | n | n | x | x | x | 6.3µM

Compound activity: PubChem, National Center for Advancing Translational Sciences (NCATS)
